For experiment [1], the target named is Retinoic acid receptor RXR-alpha (Homo sapiens) (UniProt P19793). Description: ATG_RXRa_TRANS: Attagene TRANS-FACTORIAL HepG2 Assay for human Retinoid X Receptor alpha (RXRa) (AID 2283012; active = hit-call score of the fitted dose curve at least 0.9, where 1 is the maximum). In short, it runs like this:
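Cells (HepG2) carried transiently transfected GAL4-responsive reporter units. Following a 24 h chemical incubation, reporter mRNA induction was read via RT-PCR fragment analysis; DMSO served as negative control and baseline.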

Experiment [2] deals with human Retinoid X Receptor beta (RXRb), RXRB (gene 6257) (UniProt P28702). Description: ATG_RXRb_TRANS: Attagene TRANS-FACTORIAL HepG2 Assay for human Retinoid X Receptor beta (RXRb) (AID 2283013; active = hit-call score of the fitted dose curve at least 0.9, where 1 is the maximum). In short, it runs like this:
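Multiplexed TRANS reporter assay in HepG2; 24 h dosing; reporter mRNA by RT-PCR/CE fluorescence; gain-of-signal relative to DMSO.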

For experiment [3], the target named is human Thyroid Receptor alpha (THRa1), THRA (gene 7067) (UniProt P10827). The experiment is described as follows: ATG_THRa1_TRANS: Attagene TRANS-FACTORIAL HepG2 Assay for human Thyroid Receptor alpha (THRa1) (AID 2283014; active = hit-call score of the fitted dose curve at least 0.9, where 1 is the maximum). The essentials:
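First, HepG2 cells receive multiple GAL4-UAS reporter units and the chimeric receptor. They are then dosed for 24 h, after which RNA is reverse-transcribed, amplified, labelled, HpaI-cut and sized by capillary electrophoresis; gain relative to DMSO is scored.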

Read-out in experiment [4]: E-selectin (Homo sapiens) (UniProt P16581)
Description: BSK_3C_Eselectin: BioMAP Diversity Plus: 3C Assay for Eselectin Biomarker Activity (AID 2283015).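 For outcome: cell surface E-selectin protein quantified by ELISA 24 h after dosing.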 Conditions: primary human endothelial cells (HUVEC); actives raise or lower the signal. The essentials:
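Human vascular endothelium from umbilical vein is exposed to test chemicals for 24 h. E-selectin levels are read by ELISA and compared with DMSO controls.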

Read-out in experiment [5]: Interleukin-1 alpha (IL1a), IL1A (gene 3552)
The experiment is described as follows: BSK_BE3C_IL1a: BioMAP Diversity Plus: BE3C Assay for Interleukin-1 alpha (IL1a) Biomarker Activity (AID 2283016). The following applies: primary human bronchial epithelial cells; actives raise or lower the signal. The essentials: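 Cultures of primary human bronchial epithelial cells receive test chemical. After 24 h, IL-1a is quantified by ELISA, while parallel wells are fixed in TCA and SRB-stained for total protein. Changes in either direction are fitted relative to DMSO.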

Read-out in experiment [6]: Monocyte Chemoattractant Protein-1 (MCP1), CCL2 (gene 6347)
The experiment is described as follows: BSK_3C_MCP1: BioMAP Diversity Plus: 3C Assay for Monocyte Chemoattractant Protein-1 (MCP1) Biomarker Activity (AID 2283017). The following applies: primary human endothelial cells (HUVEC); actives raise or lower the signal. The essentials: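 Endothelial cells from human umbilical vein are dosed with chemical, cultured 24 h, then assayed for MCP-1 by ELISA; both increases and decreases are modelled against DMSO controls.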

Read-out in experiment [7]: Monocyte Chemoattractant Protein-1 (MCP1), CCL2 (gene 6347)
The experiment is described as follows: BSK_4H_MCP1: BioMAP Diversity Plus: 4H Assay for Monocyte Chemoattractant Protein-1 (MCP1) Biomarker Activity (AID 2283018). The following applies: primary human endothelial cells (HUVEC); actives raise or lower the signal. The essentials: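 Readout: MCP-1 ELISA on compound-treated HUVEC, sampled 24 h post-dosing. Baseline and negative control DMSO; bidirectional fit. Overt toxicity checked alongside by sulforhodamine B protein staining at time of biomarker measurement.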

Read-out in experiment [8]: Human Leukocyte Antigen - DR isotype (HLADR), HLA-DRA (gene 3122)
Description: BSK_3C_HLADR: BioMAP Diversity Plus: 3C Assay for Human Leukocyte Antigen - DR isotype (HLADR) Biomarker Activity (AID 2283019). The following applies: primary human endothelial cells (HUVEC); actives raise or lower the signal. The essentials: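 Endothelial cells from human umbilical vein are treated with test chemical; after 24 h, HLA-DR levels are measured by ELISA. Data are fitted in both directions using DMSO as the baseline.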

Read-out in experiment [9]: Interleukin-8 (IL8), CXCL8 (gene 3576)
The experiment is described as follows: BSK_3C_IL8: BioMAP Diversity Plus: 3C Assay for Interleukin-8 (IL8) Biomarker Activity (AID 2283020). Conditions: primary human endothelial cells (HUVEC); actives raise or lower the signal. The essentials: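 Human vascular endothelial cells (umbilical vein) in the 3C system; IL-8 level detected by ELISA at 24 h post-dose, with DMSO as baseline.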

Read-out in experiment [10]: Monokine induced gamma interferon (MIG), CXCL9 (gene 4283)
The experiment is described as follows: BSK_3C_MIG: BioMAP Diversity Plus: 3C Assay for Monokine induced gamma interferon (MIG) Biomarker Activity (AID 2283021).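 For AC50: MIG protein level measured by immunoassay in the treated endothelial cultures.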 The following applies: primary human endothelial cells (HUVEC); actives raise or lower the signal. The essentials: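 After 24 h of treatment, human umbilical vein endothelial cultures (3C system) had their MIG biomarker level determined by ELISA, with DMSO serving as negative control.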

Experiment [11] is described as follows: BSK_3C_SRB: Viability Assessment in the BioMAP Diversity Plus: 3C Assay (AID 2283023).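 Note: fitted both ways against DMSO so a hit may be signal rise or drop.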 Conditions: primary human endothelial cells (HUVEC). In short, it runs like this: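 Cells were dosed with chemical, cultured 24 h, fixed with 10% TCA, stained with 0.1% SRB and read at 560 nm. Human umbilical vein endothelium was used; DMSO served as negative control and baseline.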

Read-out in experiment [12]: Matrix Metallopeptidase 1 (MMP1), MMP1 (gene 4312)
Description: BSK_BE3C_MMP1: BioMAP Diversity Plus: BE3C Assay for Matrix Metallopeptidase 1 (MMP1) Biomarker Activity (AID 2283024). The following applies: primary human bronchial epithelial cells; actives raise or lower the signal. The essentials:
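Dose cells, wait 24 h, run MMP1 ELISA; cells are human bronchial epithelial primaries. Both increases and decreases relative to DMSO counted.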

Read-out in experiment [13]: Pselectin, SELP (gene 6403)
The experiment is described as follows: BSK_4H_Pselectin: BioMAP Diversity Plus: 4H Assay for Pselectin Biomarker Activity (AID 2283026). The following applies: primary human endothelial cells (HUVEC); actives raise or lower the signal. In short, it runs like this:
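Human vascular endothelium from umbilical vein; P-selectin measured by ELISA at 24 h post-dose, with cytotoxicity checked by sulforhodamine B total-protein staining in parallel cultures (0.1% SRB after 10% TCA fixation, read at 560 nm).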

Experiment [14] in a line: BSK_4H_SRB: Viability Assessment in the BioMAP Diversity Plus: 4H Assay (AID 2283027).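 For AC50: curves fitted both ways versus DMSO so AC50 may be loss or gain.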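 Note: cells exposed to compound for 24 h before staining.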 The following applies: primary human endothelial cells (HUVEC). The essentials:
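Absorbance at 560 nm of SRB-stained total protein served as the viability read-out in confluent primary human umbilical vein endothelium 24 h after chemical treatment. Curves were fitted bidirectionally against DMSO as negative control.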

Experiment [15] is described as follows: BSK_BE3C_SRB: Viability Assessment in the BioMAP Diversity Plus: BE3C Assay (AID 2283028).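 For AC50: fitted both ways so AC50 may mark signal gain or loss versus DMSO.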 The following applies: primary human bronchial epithelial cells. The essentials:
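Overt cytotoxicity was assessed as total protein in confluent human primary bronchial epithelial cultures 24 h after chemical addition, using 0.1% sulforhodamine B staining read at 560 nm.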

Read-out in experiment [16]: Urokinase-type plasminogen activator receptor (uPAR), PLAUR (gene 5329)
The experiment is described as follows: BSK_4H_uPAR: BioMAP Diversity Plus: 4H Assay for Urokinase-type plasminogen activator receptor (uPAR) Biomarker Activity (AID 2283030). Conditions: primary human endothelial cells (HUVEC); actives raise or lower the signal. In short, it runs like this: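 Chemicals are dosed onto human vascular endothelial primary cells (umbilical vein). After 24 h, uPAR is read by ELISA. Gain or loss of signal is fitted relative to DMSO.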

Read-out in experiment [17]: Vascular endothelial growth factor receptor 2 (Homo sapiens) (UniProt P35968)
Description: BSK_4H_VEGFRII: BioMAP Diversity Plus: 4H Assay for Vascular endothelial growth factor receptor 2 (VEGFR2) Biomarker Activity (AID 2283031). Conditions: primary human endothelial cells (HUVEC); actives raise or lower the signal. In short, it runs like this:
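VEGFRII levels on human vascular endothelial primary cells were determined by ELISA at 24 hours post-dosing, with gain- or loss-of-signal fitted against DMSO controls.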

Read-out in experiment [18]: Human Leukocyte Antigen - DR isotype (HLADR), HLA-DRA (gene 3122)
Description: BSK_BE3C_HLADR: BioMAP Diversity Plus: BE3C Assay for Human Leukocyte Antigen - DR isotype (HLADR) Biomarker Activity (AID 2283032). The following applies: primary human bronchial epithelial cells; actives raise or lower the signal. In short, it runs like this:
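Signal came from an ELISA for HLA-DR in human bronchial epithelial primary cells harvested 24 h after treatment; gain- and loss-of-signal fitting used DMSO controls as reference.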

Read-out in experiment [19]: Vascular cell adhesion molecule 1 (VCAM1), VCAM1 (gene 7412)
Description: BSK_4H_VCAM1: BioMAP Diversity Plus: 4H Assay for Vascular cell adhesion molecule 1 (VCAM1) Biomarker Activity (AID 2283033). The following applies: primary human endothelial cells (HUVEC); actives raise or lower the signal. In short, it runs like this: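 Endpoint derived from bidirectional fitting against DMSO controls of VCAM-1 ELISA signal in umbilical vein endothelial cells sampled at 24 h following treatment.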

Experiment [20] concerns the target human Vitamin D Receptor (VDR), VDR (gene 7421) (UniProt P11473). The experiment is described as follows: ATG_VDR_TRANS: Attagene TRANS-FACTORIAL HepG2 Assay for human Vitamin D Receptor (VDR) (AID 2283022; active = hit-call score of the fitted dose curve at least 0.9, where 1 is the maximum). The essentials:
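Fluorescence of labelled reporter cDNA fragments, resolved by capillary electrophoresis, gives mRNA induction after 24 h treatment of HepG2 cells carrying transfected Gal4-fusion reporter units. Activity is fitted in the positive direction with DMSO as baseline.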

In PubChem BioAssay (EPA / NIEHS) one finds outcome and AC50 data, which are given here for nine compounds.

Records with an inconclusive call do not appear. Active and inactive are the calls of the source. Rule for the calls, unless noted: active = hit-call score of the fitted dose curve at least 0.9, where 1 is the maximum; inactive = score below 0.9.

In general, AC50 refers to the midpoint of the concentration-response curve, whichever way the signal moves.

Chain of human Thyroid Receptor alpha (THRa1), THRA (gene 7067) (P10827 whole entry, looked up, the tested form may be a part): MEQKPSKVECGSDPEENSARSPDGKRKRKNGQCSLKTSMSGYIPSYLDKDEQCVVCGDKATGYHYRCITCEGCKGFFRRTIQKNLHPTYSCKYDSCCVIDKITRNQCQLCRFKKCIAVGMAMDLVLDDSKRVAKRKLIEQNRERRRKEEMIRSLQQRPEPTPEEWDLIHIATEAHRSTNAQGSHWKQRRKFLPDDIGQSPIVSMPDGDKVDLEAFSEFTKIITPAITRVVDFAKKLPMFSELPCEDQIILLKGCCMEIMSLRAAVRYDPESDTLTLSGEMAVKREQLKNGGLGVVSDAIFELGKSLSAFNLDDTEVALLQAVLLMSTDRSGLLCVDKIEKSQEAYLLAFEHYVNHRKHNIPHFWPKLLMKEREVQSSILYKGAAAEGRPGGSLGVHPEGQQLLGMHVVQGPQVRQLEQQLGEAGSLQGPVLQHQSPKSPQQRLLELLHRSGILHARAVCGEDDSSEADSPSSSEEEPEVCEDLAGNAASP
Chain of Retinoic acid receptor RXR-alpha (Homo sapiens) (P19793 whole entry, looked up, the tested form may be a part): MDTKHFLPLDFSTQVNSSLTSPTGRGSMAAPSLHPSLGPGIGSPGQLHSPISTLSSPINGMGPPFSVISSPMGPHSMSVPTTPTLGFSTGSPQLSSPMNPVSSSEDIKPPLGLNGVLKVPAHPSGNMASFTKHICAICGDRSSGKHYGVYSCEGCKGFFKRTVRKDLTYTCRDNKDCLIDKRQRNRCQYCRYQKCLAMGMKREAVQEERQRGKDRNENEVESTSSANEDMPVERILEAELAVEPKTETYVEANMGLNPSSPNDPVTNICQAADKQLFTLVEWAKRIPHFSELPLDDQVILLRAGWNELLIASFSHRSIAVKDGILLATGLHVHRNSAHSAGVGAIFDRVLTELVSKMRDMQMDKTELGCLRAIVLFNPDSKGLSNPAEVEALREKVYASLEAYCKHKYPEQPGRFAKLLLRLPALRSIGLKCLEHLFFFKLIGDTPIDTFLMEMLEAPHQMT
Chain of human Retinoid X Receptor beta (RXRb), RXRB (gene 6257) (P28702 whole entry, looked up): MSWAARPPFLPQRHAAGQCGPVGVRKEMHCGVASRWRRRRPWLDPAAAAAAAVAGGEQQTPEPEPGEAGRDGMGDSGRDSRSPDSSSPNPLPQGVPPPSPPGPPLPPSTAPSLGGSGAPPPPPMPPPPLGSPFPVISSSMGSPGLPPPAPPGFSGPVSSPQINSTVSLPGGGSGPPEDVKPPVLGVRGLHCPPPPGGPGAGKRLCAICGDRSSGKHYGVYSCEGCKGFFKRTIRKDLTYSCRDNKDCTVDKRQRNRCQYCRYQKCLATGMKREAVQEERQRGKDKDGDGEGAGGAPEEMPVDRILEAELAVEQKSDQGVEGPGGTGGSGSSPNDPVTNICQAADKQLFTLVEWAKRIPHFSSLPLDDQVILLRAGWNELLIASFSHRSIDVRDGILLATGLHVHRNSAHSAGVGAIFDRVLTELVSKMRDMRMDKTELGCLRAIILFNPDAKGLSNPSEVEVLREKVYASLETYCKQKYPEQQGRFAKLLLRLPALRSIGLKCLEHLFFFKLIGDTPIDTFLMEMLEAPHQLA
Chain of E-selectin (Homo sapiens) (P16581 whole entry, looked up): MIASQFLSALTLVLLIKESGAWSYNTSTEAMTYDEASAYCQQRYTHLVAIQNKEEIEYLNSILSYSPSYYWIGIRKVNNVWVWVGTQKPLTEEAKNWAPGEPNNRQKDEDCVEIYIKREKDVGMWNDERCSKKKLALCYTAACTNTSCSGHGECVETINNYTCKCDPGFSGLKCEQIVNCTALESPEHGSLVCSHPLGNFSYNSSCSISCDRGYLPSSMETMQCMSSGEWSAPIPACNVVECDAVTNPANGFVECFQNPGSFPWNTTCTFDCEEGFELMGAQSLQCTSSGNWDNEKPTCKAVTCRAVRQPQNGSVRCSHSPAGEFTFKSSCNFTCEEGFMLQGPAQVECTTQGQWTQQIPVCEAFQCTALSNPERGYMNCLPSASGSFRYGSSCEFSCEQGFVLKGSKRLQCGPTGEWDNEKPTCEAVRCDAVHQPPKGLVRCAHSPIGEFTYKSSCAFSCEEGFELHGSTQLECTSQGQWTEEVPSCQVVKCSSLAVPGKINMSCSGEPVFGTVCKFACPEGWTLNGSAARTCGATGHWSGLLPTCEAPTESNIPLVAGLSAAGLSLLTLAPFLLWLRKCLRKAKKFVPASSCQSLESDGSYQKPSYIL
Chain of human Vitamin D Receptor (VDR), VDR (gene 7421) (P11473 whole entry, looked up, the tested form may be a part): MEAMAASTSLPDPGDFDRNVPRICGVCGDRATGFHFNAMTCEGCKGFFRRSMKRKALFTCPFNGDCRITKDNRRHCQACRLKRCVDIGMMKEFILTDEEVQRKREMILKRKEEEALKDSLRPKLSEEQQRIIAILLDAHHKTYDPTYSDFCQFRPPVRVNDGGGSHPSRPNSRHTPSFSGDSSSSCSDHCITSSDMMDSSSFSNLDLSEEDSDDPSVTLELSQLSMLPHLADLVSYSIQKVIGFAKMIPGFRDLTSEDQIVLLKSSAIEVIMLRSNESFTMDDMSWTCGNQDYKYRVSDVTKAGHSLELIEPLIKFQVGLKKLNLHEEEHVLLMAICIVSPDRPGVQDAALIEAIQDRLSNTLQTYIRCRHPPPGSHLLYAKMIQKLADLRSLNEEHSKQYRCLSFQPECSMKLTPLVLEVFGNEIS

As for `O=[N+]([O-])c1ccc(CO)cc1`, the compound was called inactive in experiment [1], in experiment [2] and in experiment [3].
Turning to `O=C(Nc1ccccc1SSc1ccccc1NC(=O)c1ccccc1)c1ccccc1`, the compound was classed as inactive in [1], in experiment [2], in experiment [3], in experiment [4], in experiment [5] and in [9]. Further, the outcome in experiment [10], in [11], in experiment [12], in experiment [13], in [14] and in experiment [15] was inactive. Also, the result in experiment [16], in experiment [17] and in experiment [18] was inactive. For the same compound, the AC50 in experiment [6] was 8.27 µM (active); in experiment [7], 9.13 µM (active); in experiment [8] it was 10 µM (active); in experiment [19] it was 20 µM (active).
Take `CNC(=S)NN`: the compound was classed as inactive in experiment [1], in [2] and in experiment [3].
In the case of `O=C(Nc1ccccc1)c1ccccc1O`, the compound was classed as inactive in experiment [1], in [2] and in [3].
As for `CCN(CCO)c1cccc(C)c1`, the result in experiment [1] and in experiment [2] was inactive.
Regarding `Nc1ccc(Cl)cc1Cl`, the compound was classed as inactive in experiment [1] and in experiment [2].
With `Cc1ccc(C(C)(C)C)cc1`, the compound was called inactive in experiment [1], in experiment [2] and in experiment [3].
Regarding `CCCCC(CC)COC(=O)c1ccccc1` (stereo not drawn), the compound was called inactive in experiment [1] and in [3]. Moreover, the AC50 in [2] was 60.9 µM (active).
Regarding `C#CC1(O)CC[C@H]2[C@@H]3CCC4=CCCC[C@@H]4[C@H]3CC[C@@]21C` (stereo partly drawn), the compound was classed as inactive in experiment [1], in experiment [2], in experiment [3], in experiment [20] and in experiment [17]. Further, the AC50 in experiment [4] is 8.71 µM (active); in experiment [5] it was 35.5 µM (active); in experiment [6], 11 µM (active); in experiment [7], 9.46 µM (active); in experiment [8] it was 10.8 µM (active); in experiment [9] it was 10.2 µM (active). For the same compound, the AC50 in [10] was 12.9 µM (active); in experiment [11], 6.9 µM (active); in experiment [12] it was 36.4 µM (active); in [13] it was 11.4 µM (active); in experiment [14], 8.54 µM (active); in experiment [15], 29.9 µM (active). Moreover, the AC50 was 20 µM (active) in experiment [16], 33.3 µM (active) in experiment [18] and 15.1 µM (active) in experiment [19].
